Sm TGR block: inhibitors of Schistosoma mansoni thioredoxin glutathione reductase; Q962Y6; purified TGR, DTNB reduction, TNB absorbance 405 nm; Potency, µM (series often up to 114 µM), inactives show at the highest dose activity change, negative = inhibition, hits mostly inhibitors; actives 3% (n = 360,000); AID 485364; also: potency is read from the fitted curve at half-maximal effect; nearly all actives have a fitted effect of over 60% in size
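First, TGR (20 nM dispensed) and NADPH were mixed with compound. Second, a 15 min room-temperature incubation followed. Third, further NADPH and then DTNB were added to start the reaction. Finally, TNB absorbance was monitored kinetically.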
HCMV inh: inhibitors of human cytomegalovirus; HFF cells, HCMV-luciferase reporter, 72 h; active compounds read low; activity change, negative = inhibition, % at 57.5 µM; actives 4.5% (n = 410,000); in the data active = activity change below about -60%; inconclusive = no clear call, values can overlap the other calls; inactive = above about -39%
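Compounds were evaluated in HFFs infected with an HCMV luciferase reporter virus (MOI 1 PFU/cell). Luciferase in lysates collected 72 h post infection served as the replication measure.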
Giardia FBPA inh: Giardia lamblia aldolase inhibition. purified Giardia FBPA. Potency, µM (series often up to 59.6 µM), for the others: at the top dose activity, negative = inhibition, hits mostly inhibitors. actives 0.71% (n = 290,000); also: potency is read from the fitted curve at half-maximal effect; nearly all actives have a fitted effect of over 55% in size
Target sequence (A8B2U2 whole entry, looked up): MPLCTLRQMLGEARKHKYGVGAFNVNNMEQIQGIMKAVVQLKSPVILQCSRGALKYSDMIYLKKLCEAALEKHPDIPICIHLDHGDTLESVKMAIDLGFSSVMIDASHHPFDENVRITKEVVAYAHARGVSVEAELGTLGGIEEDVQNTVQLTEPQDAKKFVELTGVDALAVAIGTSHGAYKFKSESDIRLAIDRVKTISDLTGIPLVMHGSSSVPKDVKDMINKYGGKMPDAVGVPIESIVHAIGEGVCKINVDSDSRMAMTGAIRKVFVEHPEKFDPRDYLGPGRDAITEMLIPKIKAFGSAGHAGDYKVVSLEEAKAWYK
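40 nM FBPA preincubated 10 min at RT with compound (up to 57.5 uM final), then substrate plus GAPDH/TPI/NAD/arsenate coupling and diaphorase/resazurin added. Fluorescence read after 20 min at RT, 525/598 nm.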
Pf growth 96h: inhibits malaria parasite growth, 96 h; P. falciparum luciferase reporter growth, 96 h; Potency, µM (top dose mostly 28.7 µM), without a hit: at the top dose activity change, negative = inhibition, most hits filed as inhibitors; actives 6.9% (n = 320,000); also: potency is read from the fitted curve at half-maximal effect
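Readout is luminescence from an integrated firefly luciferase in P. falciparum. Red cells, 2% hematocrit and 0.05% parasitemia final, were cultured with compound through two parasite generations (96 hours) at 37 C, 5% CO2.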
Pf growth 48h: inhibits P. falciparum growth in the first generation, 48 h; P. falciparum luciferase growth in erythrocytes, 48 h; Potency, µM (top dose mostly 28.7 µM), for inactives: at the highest dose activity change, negative = inhibition, most hits filed as inhibitors; actives 5.9% (n = 310,000); AID 504832; also: potency is read from the fitted curve at half-maximal effect
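A one-generation exposure of luciferase-tagged malaria parasites in RPMI 1640/Albumax erythrocyte culture, 37 C and 5% CO2. Inhibition is inferred from decreased luminescence after adding detection reagent.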
* marks the source's active call; other numbers are inactive results; ? = inconclusive; . = not tested or not shown. This is a sample that favours compounds with a hit; in the whole collection about 14% have one here. Unless noted, calls follow the shape of the dose curve; as a rule, active = well fitted curve in the direction sought with a large enough effect; inconclusive = small, poorly fitted or top-dose-only effect, or another doubt; inactive = no such curve, though single readings can be large; an effect the other way counts as inactive or inconclusive. % is scaled to controls: 0 for no effect and ±100 for the full control effect.

SMILES	Sm TGR block	HCMV inh	Giardia FBPA inh	Pf growth 96h	Pf growth 48h
COc1ccc(CCC(=O)Nc2c(-c3ccc(N(C)C)cc3)[nH][nH]c2=O)cc1	.	-68*	.	.	.
Cc1ccc([N+](=O)[O-])c(OCCN2CCNCC2)c1	-21%	-30	?	2.3µM*	15%
Cc1cc(NC(=O)Cc2ccccc2)ccc1NC(=O)c1cccs1	13%	-22	-1%	?	7%
CCc1nc(Cl)c(C#N)c2c1CSC(C)(C)C2	-4%	36	3%	14%	-4%
Cc1ccc(C2C=C(c3ccc(F)cc3)Nc3nc(CCCO)nn32)cc1 (centres undefined)	?	-10	.	.	.
O=C(NC[C@H](O)c1ccccc1)c1ccccc1	.	.	1%	.	.
O=C(N[C@@H]1c2ccccc2CC[C@@H]1OCc1ccccc1)c1ccc(C(F)(F)F)cc1	.	-1	.	.	.
CN(C)S(=O)(=O)c1ccc(C(=O)NCC(C)(C)CN=C2NS(=O)(=O)c3ccccc32)cc1	2%	6	-1%	?	?
CCOC(=O)C1=C(CNCc2ccc(Cl)cc2)NC(=O)NC1c1ccccc1 (centres undefined)	-9%	-13	.	.	.
O=[N+]([O-])/C=C/c1cn(Cc2ccc(Cl)cc2)c2ccccc12	-7%	-39	-1%	?	3.7µM*
COc1cc(OC)c(C2SCCN2S(=O)(=O)c2ccc(F)cc2)cc1OC (centres undefined)	0%	-17	-23%	?	?
CCOC(=O)Cc1c(-c2cccc(Br)c2)nc2c3ccccc3ccn12	.	37	.	.	.
O=C(Cn1c2ccccc2c(=O)c2ccccc21)N/N=C/c1ccc(N2CCCC2)c([N+](=O)[O-])c1	7%	?	2%	42%	25%
CCCc1cc(=O)[nH]c(SCC(=O)Nc2cc(S(=O)(=O)N(CC)c3ccccc3)ccc2Cl)n1	.	-20	.	.	.
Cc1nnc2c(SC(C)C)nc3ccccc3n12	7%	-82*	10%	347%	-28%
CCOc1ccc2[nH]c3c(NCCN(C)C)ncnc3c2c1	5%	21	11%	2.1µM*	2.3µM*
CCCCOc1ccccc1C(=O)N(Cc1sccc1C)C1CCS(=O)(=O)C1 (centres undefined)	8%	-31	.	.	.
COc1ccc(-c2ccc(SCC(=O)NCc3ccco3)nn2)cc1OC	?	41	-17%	5.2µM*	14%
CCOc1cc(S(=O)(=O)N2CCC(Cc3ccccc3)CC2)c(OCC)cc1-n1cnnn1	0%	-13	-9%	?	13µM*
COc1ccccc1NC(=O)CSc1nc(-c2cccc(Cl)c2)nc2c1Cc1c(CO)cnc(C)c1O2	20µM*	-9	.	.	.
COc1ccc(OCCN2CCC(C(=O)NC(C)c3cccc4ccccc34)CC2)cc1 (centres undefined)	.	-5	.	.	.
C=CC[C@]12CCc3sccc3C1N(c1ccc(C(=O)OCC)cc1)C2=O (some centres undefined)	-6%	26	.	?	10µM*
COC(=O)[C@@]1(Cc2ccc(F)cc2)[C@H]2c3cc(C(=O)N(C)C)n(Cc4c(CO)[nH]cc(C)c4=O)c3C[C@H]2CN1C(=O)c1ccccc1	-17%	-11	-12%	1.9µM*	1.3µM*
C[C@@H]1CN([C@H](C)CO)C(=O)c2cc(NC(=O)Nc3ccc(C(F)(F)F)cc3)ccc2O[C@H]1CN(C)S(=O)(=O)c1ccc(Cl)cc1	.	-76*	.	.	.
CCC12CN(S(=O)(=O)c3ccc(C)cc3)CC(CC)(CN(S(=O)(=O)c3ccc(C)cc3)C1)C2=O	-9%	2	-1%	2.3µM*	.
O=S1(=O)CCC(NC(=S)NC2CCS(=O)(=O)C2)C1 (centres undefined)	-9%	-4	21%	161%	-3%
CCCCn1nnnc1C(c1ccccc1)N1CCN(c2ccc(F)cc2)CC1 (centres undefined)	.	-9	.	.	.
CCN(CC)S(=O)(=O)c1cc(C(=O)OCC(=O)Nc2ccc(-c3nc4ccc(C)cc4s3)cc2)ccc1F	0%	?	-1%	198%	178%
S=C(c1ccc(-c2ccccc2)cc1)N1CCOCC1	12%	-83*	2%	?	-29%

Source: PubChem (National Center for Advancing Translational Sciences (NCATS))
